# PI5P4K alpha inh: inhibitors of human PI5P4K alpha. P48426. PI5P4Kalpha enzyme, ADP-Glo luminescence, 60 min; hits give low values. max response, %. 330,000 compounds, 1.2% hits; active = max response of -50% or lower; inconclusive = between -30% and -50%; inactive = -30% or higher; note: value at the top dose of about 77 µM
#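 Single end-point luminescence (ADP-Glo) quantified ADP from PI5P4Kalpha turnover; ATP 5 microM final, 1 h at RT, 0.1% CHAPS and 0.28 mM EGTA in HEPES pH 7.4.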
# APE1 inh: APE1 (human) endonuclease inhibition. P27695. recombinant APE1, TAMRA/BHQ-2 abasic DNA cleavage fluorescence. Potency, µM (top dose mostly 65.8 µM), for inactives: at the top dose activity change, negative = inhibition, usual class: inhibitors. 350,000 compounds, 0.35% hits. AID 2517;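 note: potency is the fitted concentration of half-maximal effect; plate controls were vehicle for no effect and reference inhibitor for full effect; nearly all actives have a fitted effect of over 55% in size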
#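 Step 1: APE1 (0.75 nM) with compound, 15 min RT. Step 2: add 50 nM fluorophore/quencher THF duplex. Step 3: three fluorescence reads 60 s apart (525/598 nm); read 3 minus read 1 = reaction progress.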
# BLM inh: Bloom syndrome helicase (human) inhibition. P54132. recombinant BLM DNA unwinding, fluorescence dequenching. Potency, µM (titrated, usually from 56.1 µM), for the others: top-dose activity change, negative = inhibition, usual class: inhibitors. 350,000 compounds, 0.2% hits. AID 2528;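 note: potency is the fitted concentration of half-maximal effect; plate controls were vehicle for no effect and no enzyme for full effect; nearly all actives have a fitted effect of over 35% in size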
# WRN helicase inh: blocks human WRN helicase | Q14191 | WRN helicase unwinding, fluorescent forked duplex, kinetic | Potency, µM (series often up to 114 µM), without a hit: top-dose activity change, negative = inhibition, most hits filed as inhibitors | 360,000 compounds, 0.46% hits; note: potency is the fitted concentration of half-maximal effect; nearly all actives have a fitted effect of over 55% in size
#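 Kinetic fluorescence helicase assay: unwinding of a quenched forked DNA duplex (100 nM final) with 2 mM ATP final raises red fluorescence (525/598 nm). Compounds sat 15 min at room temperature with 20 nM WRN beforehand.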
# FEN1 inhibitor: blocks human flap endonuclease 1 | Recombinant FEN1 flap cleavage, fluorescence, 15 min | Potency, µM (doses to about 114 µM), inactives show at the highest dose activity change, negative = inhibition, hits mostly inhibitors | 390,000 compounds, 0.35% hits | AID 588795; note: potency is the fitted concentration of half-maximal effect; nearly all actives have a fitted effect of over 65% in size
#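 With each library titrated from low to high concentration, compounds met 10 nM FEN1 for 15 min at room temperature before 50 nM substrate was added; readings at 0 and 15 min fed four-parameter Hill curve fits.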
# RECQ1 helicase: RECQ1 (human) helicase inhibition; P46063; RECQ1 DNA unwinding, red fluorescence kinetic read; Potency, µM (highest dose often 57.3 µM), inactives show top-dose activity, negative = inhibition, usual class: inhibitors; 240,000 compounds, 0.54% hits; AID 2549;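 note: potency is the fitted concentration of half-maximal effect; plate controls were vehicle for no effect and no enzyme for full effect; nearly all actives have a fitted effect of over 30% in size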
# Target sequence (P46063 whole entry, looked up): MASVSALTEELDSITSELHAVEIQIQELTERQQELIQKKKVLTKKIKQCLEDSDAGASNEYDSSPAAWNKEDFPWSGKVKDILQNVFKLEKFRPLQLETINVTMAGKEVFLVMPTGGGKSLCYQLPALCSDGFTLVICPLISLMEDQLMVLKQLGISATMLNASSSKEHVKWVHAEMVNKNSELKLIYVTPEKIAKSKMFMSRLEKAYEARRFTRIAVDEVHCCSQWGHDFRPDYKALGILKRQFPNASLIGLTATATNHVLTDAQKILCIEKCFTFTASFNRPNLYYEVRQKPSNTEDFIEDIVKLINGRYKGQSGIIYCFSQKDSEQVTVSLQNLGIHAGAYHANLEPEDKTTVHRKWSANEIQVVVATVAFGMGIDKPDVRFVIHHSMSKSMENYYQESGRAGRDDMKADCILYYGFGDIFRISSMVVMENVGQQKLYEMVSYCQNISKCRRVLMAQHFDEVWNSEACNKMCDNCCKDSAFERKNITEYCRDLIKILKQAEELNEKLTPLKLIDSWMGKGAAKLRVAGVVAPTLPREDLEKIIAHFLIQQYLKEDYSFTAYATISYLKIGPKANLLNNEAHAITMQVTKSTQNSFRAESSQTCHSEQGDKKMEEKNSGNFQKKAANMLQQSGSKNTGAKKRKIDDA
#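 50 nM RECQ1T1 preincubated 15 min with compound in Tris pH 8.0 buffer with MgCl2, DTT, Tween-20 and 2.5 ug/ml poly(dI-dC); started with 200 nM TAMRA/BHQ-2 forked duplex and 2 mM ATP. Unwinding read as fluorescence (525/598 nm), two reads 2 h apart.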
# ADP-Glo counter: interferes with ADP-Glo detection without enzyme present | shares compounds with PI5P4K alpha inh | ADP-Glo detection counter-screen, luciferase luminescence, no enzyme | Potency, µM (titrated, usually from 76.9 µM), for inactives: at the highest dose activity change, negative = inhibition, actives largely listed as inhibitors | 1,100 tested, under 10 active
# Numbers without * were called inactive; i = inactive; ? = inconclusive; . = no result shown; [ ] = dose if it differs, or a comment. Shown are actives, neighbours in structure and some others; about 1.5% of the full set was active somewhere. Unless noted, calls come from the whole dose curve; as a rule, active = well fitted curve in the direction sought with a large enough effect; inconclusive = small, poorly fitted or top-dose-only effect, or another doubt; inactive = no such curve, though single readings can be large; an effect the other way counts as inactive or inconclusive. Unless noted, % is set by controls: 0 for no effect and ±100 for the full control effect.
SMILES,PI5P4K alpha inh,APE1 inh,BLM inh,WRN helicase inh,FEN1 inhibitor,RECQ1 helicase,ADP-Glo counter
CCOC(=O)N1CC(C)N(/[N+]([O-])=N/Oc2ccc([N+](=O)[O-])cc2[N+](=O)[O-])CC1C (configuration not stated),.,1.5%,-5.5%,.,2.0%,-14.5%,.
C[C@H](N)C(=O)N[C@@H](C)P(=O)(O)O,.,.,-5.5%,.,.,.,.
Cc1ccccc1C(=O)NC(CC(C)C)C(=O)OCc1cc(=O)n2cc(Br)ccc2n1 (configuration not stated),0.6,-1.2%,5.6%,-9.4%,1.3%,-2.1%,.
Cc1c(-n2c(SCC(C)C)nc3ccccc3c2=O)c(=O)n(-c2ccccc2)n1C,8.4,0.4%,-0.3%,3.7%,1.6%,i,.
O=c1c(NCc2cccs2)nccn1-c1ccc(F)cc1,.,.,-1.2%,.,23.6%,.,.
S=C(NCc1ccco1)NCc1ccco1,-75.7*,.,.,-3.9%[11.6 µM],-1.1%,.,-0.3%
COc1ccc(Br)cc1/C=C/C(=O)NC(=S)Nc1ccc(Cl)c(C(=O)O)c1,-10.2,5.8%,-8.4%,-4.8%[11.6 µM],?,-16.0%,.
O=C(NCc1ccco1)c1ccc([N+](=O)[O-])o1,-63.5*,?,?,?,-19.5%,?,0.9%
Cn1nnc2cc(C(=O)NC3CC3)ccc21,-58.9*,1.7%,-1.9%,-15.9%,-12.9%,i,-1.3%
Cc1c(OCC(F)(F)F)ccnc1CS(=O)c1nc2ccccc2[nH]1 (configuration not stated),-66.9*,3.2%,-9.6%,-0.9%,-4.7%,24.7%,-4.0%
Cc1cc(NS(=O)(=O)c2ccc(NC(=O)Cc3cccs3)cc2)no1,.,-5.1%,-2.8%,-6.4%,-1.1%,18.9%,.
O=C(O)c1cc(N=Nc2ccc(O)c(C(=O)O)c2)ccc1O,.,.,-7.0%,.,.,.,.
CC(C)Cn1c(SCC(=O)Nc2ccc3[nH]c(=O)[nH]c3c2)nc2ccccc2c1=O,-19.6,18.0%,.,-6.0%,-0.2%,.,.
O=C(O)Cc1nc(-c2cccnc2)sc1-c1ccc(Br)cc1,-61.3*,-2.0%,-5.7%,-28.0%,0.5%,i,-7.0%
O=C(NC(c1ccc(Cl)cc1)c1cc(Cl)c2cccnc2c1O)c1cccnc1 (configuration not stated),-62.6*,17.8%,-12.2%,-6.9%,-17.1%,-19.3%,-9.3%
NS(=O)(=O)c1ccc(NC(=O)C2Cc3ccccc3CN2C(=O)c2ccco2)cc1 (configuration not stated),-87.3*,-36.1%,-16.2%,?,-8.9%,.,3.1%
CC(=O)NC(c1ccc(C)cc1)c1cc([N+](=O)[O-])c2cccnc2c1O (configuration not stated),-59.1*,-2.5%,-9.8%,-12.4%[57.1 µM],-16.1%,i,3.1%
CCc1c(C)sc(NC(=O)c2ccoc2C)c1C(N)=O,-65.7*,5.0%,-1.9%,?,-5.2%,.,-3.3%
CCCCc1nc2c(c3c1C[C@H](C)OC3)CN(C(=O)Cc1cccs1)CC2,.,13.8%[12.4 µM],4.0%[12.4 µM],.,.,i[11.5 µM],.
CCCCc1nc2c(c3c1C[C@H](C)OC3)CN(C(=O)c1ccco1)CC2,.,-4.8%[12.4 µM],-1.1%[12.4 µM],.,.,i[11.5 µM],.
O=C(Nc1nc2n(n1)C(c1ccc(F)cc1)C=C(c1ccc(Cl)cc1)N2)c1ccc([N+](=O)[O-])cc1 (configuration not stated),.,.,-1.2%,.,0.1%,.,.
CCOc1ccccc1NC(=O)c1c(NCc2cccs2)sc2c1CCCCC2,.,.,-1.6%,.,-21.2%,.,.
O=C(O)c1cc2c(N3CCC(Cc4ccccc4)CC3)ncnc2s1,.,-2.4%,-1.3%,-4.5%,-6.5%,-2.4%,3.2%
CC1=C(C(=O)Nc2ccc(Cl)cc2)C(c2ccc(C(F)(F)F)cc2)n2nnnc2N1 (configuration not stated),.,.,-6.4%,.,-13.0%,.,.
CC(C)Cc1ccc(CN2C(C)C(=O)N(Cc3cn(Cc4ccco4)nn3)CCS2(=O)=O)cc1 (configuration not stated),-64.5*,.,.,-18.4%,.,.,-4.5%
SMILES,PI5P4K alpha inh,APE1 inh,BLM inh,WRN helicase inh,FEN1 inhibitor,RECQ1 helicase,ADP-Glo counter
Cc1ccc(CNC(=O)c2ccc(-n3cccc3)cc2)cc1,-90.3*,?,?,39.8µM*,?,?,3.8%
CCCCc1c(Cc2ccccc2)ncn1CCc1ccccc1OC,-66.8*,.,.,-13.0%,.,.,2.2%
Cc1onc(-c2c(F)cccc2Cl)c1C(=O)OCC(=O)NCc1ccco1,-50.9*,-8.9%,-4.9%,-0.1%,-1.2%,-6.9%,-5.0%
COc1ccccc1-c1cc(=O)c2cc(O)ccc2o1,.,11.3%,0.5%,.,.,-1.1%,.
CS(=O)(=O)c1ccc(C(=O)Nc2nc(-c3ccco3)c(-c3ccco3)s2)cc1,-83.9*,-19.4%,.,44.7µM*,56.2µM*,.,3.6%
C#CCOc1ccc(/C=C2/C(=O)N(c3cccc(C(=O)O)c3)N=C2C)cc1OC,-18.8,-35.5%,-12.9%,?,?,.,.
CC[C@H](C)[C@H](NC(=O)[C@H](CC(=O)O)NC(=O)[C@H](CC(C)C)NC(=O)[C@H](NC(C)=O)C(c1ccccc1)c1ccccc1)C(=O)N[C@H](C(=O)N[C@@H](Cc1c[nH]c2ccccc12)C(=O)O)[C@@H](C)CC,.,-3.2%,-2.3%,.,.,-10.9%,.
COc1ccccc1-c1nc2ccccc2n(CC(C)C)c1=O,-71.8*,.,.,-10.1%,.,.,-11.3%
COCCCNC(=O)CN1C(=O)c2c(c3ccccc3n2C)C1c1ccc(OC)cc1 (configuration not stated),.,.,-0.7%,.,-5.3%,.,.
COc1ccc2c(CC(=O)OCC(=O)Nc3cccc(C)c3)coc2c1,-56.3*,-24.2%,.,?,?,.,-0.4%
CCOC(=O)c1c(NS(=O)(=O)c2ccc(Br)cc2)sc2c1CCC2,-55.4*,.,.,?,-21.0%,.,-1.3%
Cc1ccccc1NC(=O)c1ccc2c(c1)C(=O)N(CC(C)C)C2=O,-2.2,1.8%,-0.9%,-0.2%,1.4%,.,.
CC(C)[C@H](NC(=O)[C@@H]1CSSC[C@H](NC(=O)[C@H](CC(=O)O)NC(=O)[C@H](C)NC(=O)[C@@H](NC(=O)CNC(=O)[C@H](C)N)[C@@H](C)O)C(=O)N[C@@H](Cc2ccccc2)C(=O)N[C@@H](Cc2c[nH]c3ccccc23)C(=O)N[C@@H](CCCCN)C(=O)N[C@@H](Cc2ccc(O)cc2)C(=O)N1)C(=O)O,.,-2.2%,3.1%,.,.,-18.8%,.
COc1ccc(NC(C)=O)cc1NC(=O)CSc1nc2ncccc2[nH]1,-54.7*,3.9%,-0.3%,?,-8.6%,-3.1%,2.6%
CC(=O)N1CCOc2cc(S(=O)(=O)NCc3ccccc3Cl)c(Cl)cc21,.,20.1%,-4.5%,.,-9.2%,.,.
C=C1C=C(C(F)F)n2ncc(C(=O)Nc3ccccc3OCC)c2N1,.,58.4%,.,.,.,.,.
N#Cc1ccc(NC(=O)CSc2nc3[nH]c(=O)cc(O)c3s2)cc1,-8.5,?,.,-7.1%,-31.8%,.,.
O=C(Nc1nc(-c2ccco2)cs1)c1ccccc1,-63.0*,?,-10.9%,?,-24.2%,-22.1%,-2.3%
